# From PubChem BioAssay AID1159580 (chemical genetic matrix, 2015)
# Where “and” joins values, the source holds several entries; their conditions need not be identical. Equal values may be shown once. The whole screen tested about 5,500 compounds, of which about 2,000 (36%) were called active. Roughly 18% stayed inconclusive and do not appear here. No stated cut-off is given here; in the data, active means normalized growth mostly below about 0.91 (no sharp cut-off); inconclusive means no clear call, values can overlap the other calls; inactive means mostly above about 0.92. This is one part of the list. Where a structure was tested more than once in an assay, its records may differ in their call.
# Assay: chemical genetic growth profiling, strain panel (AID 1159580);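 further: tested at 20 µM; growth read once vehicle control cultures reached saturation at 30 °C; 1 = growth at the plate median or of vehicle wells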
# Conditions: growth OD
smiles,measurement,setting,value
O=C(Nc1ccc([N+](=O)[O-])cc1Cl)c1cc(Cl)ccc1O,normalized growth,"S. cerevisiae deletion strains, locus YJR075W, strain HOC1, stronger effect = lower value",0.815 (active) and 0.99 (inactive)
same,normalized growth,"S. cerevisiae deletion strains, locus YKL009W, strain mrt4, stronger effect = lower value",1.2 [resistant] (active)
same,normalized growth,"S. cerevisiae deletion strains, locus YKL068W, stronger effect = lower value",1 (inactive)
same,normalized growth,"S. cerevisiae deletion strains, locus YKL085W, strain MDH1 (second series), stronger effect = lower value",1.04 (inactive)
same,normalized growth,"S. cerevisiae deletion strains, locus YKL085W, strain MDH1, stronger effect = lower value",1.04 (inactive)
same,normalized growth,"S. cerevisiae deletion strains, locus YKL160W, strain elf1, stronger effect = lower value",0.773 (active)
same,normalized growth,"S. cerevisiae deletion strains, locus YKR001C, strain vps1, stronger effect = lower value",0.459 (active)
same,normalized growth,"S. cerevisiae deletion strains, locus YKR026C, strain gcn3, stronger effect = lower value",0.978 (inactive)
same,normalized growth,"S. cerevisiae deletion strains, locus YKR091W, strain srl3, stronger effect = lower value",0.938 (inactive)
same,normalized growth,"S. cerevisiae deletion strains, locus YLL001W, strain dnm1, stronger effect = lower value",0.971 (inactive)
same,normalized growth,"S. cerevisiae deletion strains, locus YLL026W, stronger effect = lower value",0.939 (inactive)
same,normalized growth,"S. cerevisiae deletion strains, locus YLL041C, strain sdh2, stronger effect = lower value",0.931 (inactive)
same,normalized growth,"S. cerevisiae deletion strains, locus YLR027C, strain aat2, stronger effect = lower value",0.92 (active)
same,normalized growth,"S. cerevisiae deletion strains, locus YLR039C, strain RIC1, stronger effect = lower value",0.289 (active)
same,normalized growth,"S. cerevisiae deletion strains, locus YLR058C, strain SHM2, stronger effect = lower value",0.948 (inactive)
same,normalized growth,"S. cerevisiae deletion strains, locus YLR102C, strain apc9, stronger effect = lower value",1 (inactive)
same,normalized growth,"S. cerevisiae deletion strains, locus YLR113W, strain HOG1, stronger effect = lower value",1.01 (inactive)
same,normalized growth,"S. cerevisiae deletion strains, locus YLR221C, strain rsa3, stronger effect = lower value",0.906 (active)
same,normalized growth,"S. cerevisiae deletion strains, locus YLR258W, strain gsy2, stronger effect = lower value",0.977 (inactive)
same,normalized growth,"S. cerevisiae deletion strains, locus YLR262C, strain YPT6 (second series), stronger effect = lower value",0.241 (active)
same,normalized growth,"S. cerevisiae deletion strains, locus YLR262C, strain YPT6, stronger effect = lower value",0.193 (active)
same,normalized growth,"S. cerevisiae deletion strains, locus YLR268W, strain sec22, stronger effect = lower value",0.964 (inactive)
same,normalized growth,"S. cerevisiae deletion strains, locus YLR320W, strain mms22, stronger effect = lower value",0.833 (active)
same,normalized growth,"S. cerevisiae deletion strains, locus YLR330W, strain CHS5, stronger effect = lower value",0.942 (inactive)
same,normalized growth,"S. cerevisiae deletion strains, locus YLR342W, strain FKS1 (second series), stronger effect = lower value",0.667 (active)
same,normalized growth,"S. cerevisiae deletion strains, locus YLR342W, strain FKS1, stronger effect = lower value",0.967 (inactive)
same,normalized growth,"S. cerevisiae deletion strains, locus YLR357W, strain rsc2, stronger effect = lower value",1.02 (inactive)
same,normalized growth,"S. cerevisiae deletion strains, locus YLR370C, strain arc18, stronger effect = lower value",0.949 (inactive)
same,normalized growth,"S. cerevisiae deletion strains, locus YLR371W, strain rom2, stronger effect = lower value",1 (inactive)
same,normalized growth,"S. cerevisiae deletion strains, locus YLR384C, strain iki3, stronger effect = lower value",1.09 [resistant] (active)
same,normalized growth,"S. cerevisiae deletion strains, locus YLR418C, strain cdc73, stronger effect = lower value",0.793 (active)
same,normalized growth,"S. cerevisiae deletion strains, locus YML016C, strain PPZ1, stronger effect = lower value",0.975 (inactive)
same,normalized growth,"S. cerevisiae deletion strains, locus YML120C, strain ndi1, stronger effect = lower value",0.975 (inactive)
same,normalized growth,"S. cerevisiae deletion strains, locus YML124C, strain tub3, stronger effect = lower value",1.17 [resistant] (active)
same,normalized growth,"S. cerevisiae deletion strains, locus YMR058W, strain fet3, stronger effect = lower value",0.966 (inactive)
same,normalized growth,"S. cerevisiae deletion strains, locus YMR078C, strain ctf18, stronger effect = lower value",1.17 [resistant] (active)
same,normalized growth,"S. cerevisiae deletion strains, locus YMR125W, strain sto1, stronger effect = lower value",0.999 (inactive)
same,normalized growth,"S. cerevisiae deletion strains, locus YMR129W, stronger effect = lower value",0.937 (inactive)
same,normalized growth,"S. cerevisiae deletion strains, locus YMR205C, strain PFK2, stronger effect = lower value",0.759 (active)
same,normalized growth,"S. cerevisiae deletion strains, locus YMR223W, strain ubp8, stronger effect = lower value",1.09 (inactive)
same,normalized growth,"S. cerevisiae deletion strains, locus YMR231W, strain pep5, stronger effect = lower value",0.901 (active)
same,normalized growth,"S. cerevisiae deletion strains, locus YMR263W, strain SAP30, stronger effect = lower value",0.991 (inactive)
same,normalized growth,"S. cerevisiae deletion strains, locus YMR307W, strain GAS1, stronger effect = lower value",0.393 (active) and 0.947 (inactive)
same,normalized growth,"S. cerevisiae deletion strains, locus YNL067W, strain RPL9B, stronger effect = lower value",0.925 (inactive)
same,normalized growth,"S. cerevisiae deletion strains, locus YNL071W, strain lat1, stronger effect = lower value",0.809 (active)
same,normalized growth,"S. cerevisiae deletion strains, locus YNL153C, strain GIM3, stronger effect = lower value",0.924 (inactive) and 0.687 (active)
same,normalized growth,"S. cerevisiae deletion strains, locus YNL175C, strain NOP13, stronger effect = lower value",0.868 (active)
same,normalized growth,"S. cerevisiae deletion strains, locus YNL183C, strain NPR1, stronger effect = lower value",0.933 (inactive)
same,normalized growth,"S. cerevisiae deletion strains, locus YNL197C, strain WHI3, stronger effect = lower value",0.789 (active)
same,normalized growth,"S. cerevisiae deletion strains, locus YNL209W, strain ssb2, stronger effect = lower value",0.925 (active)
same,normalized growth,"S. cerevisiae deletion strains, locus YNL224C, strain SQS1, stronger effect = lower value",0.972 (inactive)
same,normalized growth,"S. cerevisiae deletion strains, locus YNL233W, strain BNI4, stronger effect = lower value",0.803 (active)
same,normalized growth,"S. cerevisiae deletion strains, locus YNL248C, strain rpa49, stronger effect = lower value",0.969 (inactive)
same,normalized growth,"S. cerevisiae deletion strains, locus YNL250W, strain rad50, stronger effect = lower value",1.01 (inactive)
same,normalized growth,"S. cerevisiae deletion strains, locus YNL271C, strain bni1, stronger effect = lower value",0.999 (inactive)
same,normalized growth,"S. cerevisiae deletion strains, locus YNL298W, strain CLA4, stronger effect = lower value",1 (inactive)
same,normalized growth,"S. cerevisiae deletion strains, locus YNL307C, strain MCK1, stronger effect = lower value",0.986 (inactive)
same,normalized growth,"S. cerevisiae deletion strains, locus YNL322C, strain KRE1 (second series), stronger effect = lower value",1.06 (inactive)
same,normalized growth,"S. cerevisiae deletion strains, locus YNL322C, strain KRE1, stronger effect = lower value",0.921 (active) and 0.992 (inactive)
same,normalized growth,"S. cerevisiae deletion strains, locus YNR049C, strain mso1, stronger effect = lower value",1 (inactive)
same,normalized growth,"S. cerevisiae deletion strains, locus YNR052C, strain pop2, stronger effect = lower value",1.12 [resistant] (active)
same,normalized growth,"S. cerevisiae deletion strains, locus YOL006C, strain TOP1, stronger effect = lower value",0.632 (inactive)
same,normalized growth,"S. cerevisiae deletion strains, locus YOL012C, strain htz1",0.729 (inactive)
same,normalized growth,"S. cerevisiae deletion strains, locus YOL147C, strain pex11, stronger effect = lower value",1.19 [resistant] (active)
same,normalized growth,"S. cerevisiae deletion strains, locus YOR001W, strain rrp6, stronger effect = lower value",0.944 (inactive)
same,normalized growth,"S. cerevisiae deletion strains, locus YOR061W, strain CKA2, stronger effect = lower value",0.969 (inactive)
same,normalized growth,"S. cerevisiae deletion strains, locus YOR069W, strain VPS5, stronger effect = lower value",0.96 (inactive)
same,normalized growth,"S. cerevisiae deletion strains, locus YOR070C, strain gyp1, stronger effect = lower value",0.842 (active)
same,normalized growth,"S. cerevisiae deletion strains, locus YOR080W, strain dia2, stronger effect = lower value",0.904 (active)
same,normalized growth,"S. cerevisiae deletion strains, locus YOR083W, strain WHI5 (second series), stronger effect = lower value",0.751 (active)
same,normalized growth,"S. cerevisiae deletion strains, locus YOR083W, strain WHI5, stronger effect = lower value",0.88 (active)
same,normalized growth,"S. cerevisiae deletion strains, locus YOR106W, strain vam3, stronger effect = lower value",0.843 (active)
same,normalized growth,"S. cerevisiae deletion strains, locus YOR136W, strain idh2, stronger effect = lower value",1.03 (inactive)
same,normalized growth,"S. cerevisiae deletion strains, locus YOR144C, strain elg1, stronger effect = lower value",1.19 [resistant] (active)
same,normalized growth,"S. cerevisiae deletion strains, locus YOR184W, strain ser1, stronger effect = lower value",1.03 (inactive)
same,normalized growth,"S. cerevisiae deletion strains, locus YOR231W, strain MKK1, stronger effect = lower value",1.01 (inactive)
same,normalized growth,"S. cerevisiae deletion strains, locus YOR265W, strain rbl2, stronger effect = lower value",0.928 (active)
same,normalized growth,"S. cerevisiae deletion strains, locus YOR270C, strain vph1, stronger effect = lower value",0.666 (active)
same,normalized growth,"S. cerevisiae deletion strains, locus YOR290C, strain snf2, stronger effect = lower value",0.98 (inactive)
same,normalized growth,"S. cerevisiae deletion strains, locus YOR316C, strain cot1, stronger effect = lower value",1.02 (inactive)
same,normalized growth,"S. cerevisiae deletion strains, locus YPL051W, strain arl3, stronger effect = lower value",0.607 (active)
same,normalized growth,"S. cerevisiae deletion strains, locus YPL055C, strain LGE1, stronger effect = lower value",0.731 (active)
same,normalized growth,"S. cerevisiae deletion strains, locus YPL078C, strain atp4, stronger effect = lower value",0.866 (active)
same,normalized growth,"S. cerevisiae deletion strains, locus YPL106C, strain sse1, stronger effect = lower value",0.962 (inactive)
same,normalized growth,"S. cerevisiae deletion strains, locus YPL240C, strain hsp82, stronger effect = lower value",1.01 (inactive)
same,normalized growth,"S. cerevisiae deletion strains, locus YPL256C, strain CLN2, stronger effect = lower value",0.994 (inactive)
same,normalized growth,"S. cerevisiae deletion strains, locus YPR119W, strain clb2, stronger effect = lower value",1.06 (inactive)
same,normalized growth,"S. cerevisiae deletion strains, locus YPR141C, strain kar3, stronger effect = lower value",1.02 (inactive)
same,normalized growth,"S. cerevisiae deletion strains, locus YPR163C, strain tif3, stronger effect = lower value",1.04 (inactive)
same,normalized growth,"S. cerevisiae deletion strains, locus YPR167C, strain met16, stronger effect = lower value",1.06 (inactive)
same,normalized growth,"S. cerevisiae deletion strains, strain wtn01, stronger effect = lower value",1.03 (inactive)
same,normalized growth,"S. cerevisiae strains, strain wild type, stronger effect = lower value",0.904 (inactive)
